# Tests used:
# Experiment in all cases: DAPPL (digital affinity profiling via proximity ligation, sequencing); 10 mM Tris-HCl pH 7.5, 50 mM NaCl, 1 mM DTT, 4% glycerol, room temperature, 30 min; GST-TFs on glutathione beads, 16-mer random dsDNA library, 0.1% formaldehyde crosslink after washing; high values mean tight binding
# Settings in all cases: protein: recombinant; tags: N-terminal GST; dsDNA, one strand shown
# ERF = biological target: T1, ERF (Homo sapiens, UniProt P50548 1-548)
# T1 sequence: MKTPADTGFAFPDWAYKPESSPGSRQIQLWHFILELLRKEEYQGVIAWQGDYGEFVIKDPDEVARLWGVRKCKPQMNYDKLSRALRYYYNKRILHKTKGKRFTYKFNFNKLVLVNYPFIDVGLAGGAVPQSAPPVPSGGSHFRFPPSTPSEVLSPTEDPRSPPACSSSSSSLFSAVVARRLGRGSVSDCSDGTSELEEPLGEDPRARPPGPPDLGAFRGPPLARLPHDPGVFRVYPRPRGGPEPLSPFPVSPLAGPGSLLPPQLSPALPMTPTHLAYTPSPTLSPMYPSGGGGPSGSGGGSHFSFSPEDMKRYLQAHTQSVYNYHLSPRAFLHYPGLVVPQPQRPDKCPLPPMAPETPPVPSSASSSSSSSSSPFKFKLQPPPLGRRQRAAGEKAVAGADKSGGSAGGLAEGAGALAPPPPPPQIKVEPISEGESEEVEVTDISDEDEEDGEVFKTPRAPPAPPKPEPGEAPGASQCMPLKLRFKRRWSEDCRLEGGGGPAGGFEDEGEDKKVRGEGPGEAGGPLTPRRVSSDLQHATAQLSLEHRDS
# Outline: (§1)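 Human transcription factors fused to GST were expressed in yeast, captured on glutathione beads, given DNA barcodes and pooled with a GST-only negative control. Pools were incubated with 200 nmole of a 16-mer random double-stranded DNA library in Tris/NaCl/DTT/glycerol buffer at room temperature for 30 min. They were then washed, crosslinked with 0.1% formaldehyde, proximity-ligated (BsaI/T4 ligase, 1 h, 37 °C), PCR-amplified and sequenced on an Illumina NextSeq500. Binding signal is each 6-mer's read frequency for a factor divided by its frequency for the GST control.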
# ETV3L = biological target: T2, ETV3L (Homo sapiens, UniProt Q6ZN32 1-361)
# T2 sequence: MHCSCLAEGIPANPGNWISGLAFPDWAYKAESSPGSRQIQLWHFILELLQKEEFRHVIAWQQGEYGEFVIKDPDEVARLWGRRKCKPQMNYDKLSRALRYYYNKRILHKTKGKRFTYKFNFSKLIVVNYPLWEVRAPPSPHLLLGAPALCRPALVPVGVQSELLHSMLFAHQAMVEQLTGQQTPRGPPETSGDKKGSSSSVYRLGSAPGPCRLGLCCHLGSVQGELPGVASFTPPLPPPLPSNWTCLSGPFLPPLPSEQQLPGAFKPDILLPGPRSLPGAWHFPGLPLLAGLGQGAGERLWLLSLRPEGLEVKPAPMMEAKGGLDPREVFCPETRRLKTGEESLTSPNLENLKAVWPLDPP
# Outline: as §1
# ETS2 = biological target: T3, ETS2 (Homo sapiens, UniProt P15036 1-469)
# T3 sequence: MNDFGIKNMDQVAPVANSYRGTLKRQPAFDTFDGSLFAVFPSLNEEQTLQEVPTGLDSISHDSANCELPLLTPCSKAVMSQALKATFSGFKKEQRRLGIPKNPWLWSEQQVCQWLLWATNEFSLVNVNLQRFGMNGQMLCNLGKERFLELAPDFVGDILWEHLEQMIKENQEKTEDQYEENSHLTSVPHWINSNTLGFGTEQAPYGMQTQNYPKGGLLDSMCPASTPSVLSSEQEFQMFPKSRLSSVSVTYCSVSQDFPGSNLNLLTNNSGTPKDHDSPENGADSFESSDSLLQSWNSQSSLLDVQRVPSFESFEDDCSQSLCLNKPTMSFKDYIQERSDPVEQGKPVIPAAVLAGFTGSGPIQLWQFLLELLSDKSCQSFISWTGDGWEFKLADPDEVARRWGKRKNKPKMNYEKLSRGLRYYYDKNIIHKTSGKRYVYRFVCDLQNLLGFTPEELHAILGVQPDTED
# Outline: as §1
# SPDEF = biological target: T4, SPDEF (Homo sapiens, UniProt O95238 1-335)
# T4 sequence: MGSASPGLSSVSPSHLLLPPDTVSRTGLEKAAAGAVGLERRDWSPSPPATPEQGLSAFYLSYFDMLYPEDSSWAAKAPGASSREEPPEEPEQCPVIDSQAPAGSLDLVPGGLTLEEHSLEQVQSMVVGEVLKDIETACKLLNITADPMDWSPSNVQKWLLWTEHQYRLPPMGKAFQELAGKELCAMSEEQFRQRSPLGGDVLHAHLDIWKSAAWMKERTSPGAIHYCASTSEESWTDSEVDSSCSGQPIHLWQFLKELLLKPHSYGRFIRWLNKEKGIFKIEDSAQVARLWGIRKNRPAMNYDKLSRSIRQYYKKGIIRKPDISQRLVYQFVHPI
# Outline: as §1
# ETV7 = biological target: T5, ETV7 (Homo sapiens, UniProt Q9Y603 1-341)
# T5 sequence: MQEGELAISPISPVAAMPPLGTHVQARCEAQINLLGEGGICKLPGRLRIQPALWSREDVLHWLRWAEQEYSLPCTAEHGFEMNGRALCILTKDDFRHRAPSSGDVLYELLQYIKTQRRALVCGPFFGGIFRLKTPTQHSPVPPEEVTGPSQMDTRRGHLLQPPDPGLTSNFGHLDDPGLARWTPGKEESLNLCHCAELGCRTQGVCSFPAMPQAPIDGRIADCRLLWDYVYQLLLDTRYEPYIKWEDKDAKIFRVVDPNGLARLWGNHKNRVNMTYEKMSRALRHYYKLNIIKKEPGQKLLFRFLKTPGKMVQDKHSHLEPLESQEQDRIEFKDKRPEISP
# Outline: as §1
# ELF5 = biological target: T6, ELF5 (Homo sapiens, UniProt Q9UKW6-2 1-255)
# T6 sequence: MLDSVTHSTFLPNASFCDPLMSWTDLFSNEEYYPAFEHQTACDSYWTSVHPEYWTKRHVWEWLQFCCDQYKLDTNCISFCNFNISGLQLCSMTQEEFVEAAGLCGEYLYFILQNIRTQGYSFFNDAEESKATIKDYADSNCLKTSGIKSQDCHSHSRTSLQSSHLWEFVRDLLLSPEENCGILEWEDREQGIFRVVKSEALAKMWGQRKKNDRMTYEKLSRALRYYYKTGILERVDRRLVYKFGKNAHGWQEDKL
# Outline: as §1
# ETV3 = biological target: T7, ETV3 (Homo sapiens, UniProt P41162-2 1-143)
# T7 sequence: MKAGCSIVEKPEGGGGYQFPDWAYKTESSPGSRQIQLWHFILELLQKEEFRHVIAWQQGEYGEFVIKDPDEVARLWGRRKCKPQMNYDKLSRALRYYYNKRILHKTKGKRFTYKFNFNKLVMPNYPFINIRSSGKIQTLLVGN
# Outline: as §1
# ETV6 = ETV6 (Homo sapiens, UniProt P41212 1-452)
# Chain of ETV6 (P41212 whole entry): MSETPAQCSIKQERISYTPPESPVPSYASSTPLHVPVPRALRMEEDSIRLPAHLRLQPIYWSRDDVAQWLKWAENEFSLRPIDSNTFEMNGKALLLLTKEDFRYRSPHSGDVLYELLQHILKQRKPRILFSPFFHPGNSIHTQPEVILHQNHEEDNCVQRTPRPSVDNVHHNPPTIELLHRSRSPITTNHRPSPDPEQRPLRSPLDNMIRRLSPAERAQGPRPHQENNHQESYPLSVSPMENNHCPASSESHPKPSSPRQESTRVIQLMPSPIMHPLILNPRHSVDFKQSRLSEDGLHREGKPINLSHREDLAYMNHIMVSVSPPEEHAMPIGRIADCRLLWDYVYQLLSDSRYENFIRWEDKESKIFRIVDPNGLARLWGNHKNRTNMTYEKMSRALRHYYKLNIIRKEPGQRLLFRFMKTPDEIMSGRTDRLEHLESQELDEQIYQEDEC
# Outline: as §1
Sequence,binding signal (ERF),binding signal (ETV3L),binding signal (ETS2),binding signal (SPDEF),binding signal (ETV7),binding signal (ELF5),binding signal (ETV3),binding signal (ETV6)
ATACTT,"1.66 fold enrichment (6-mer frequency, TF over GST control)","1.59 fold enrichment (6-mer frequency, TF over GST control)","1.59 fold enrichment (6-mer frequency, TF over GST control)","1.63 fold enrichment (6-mer frequency, TF over GST control)","1.69 fold enrichment (6-mer frequency, TF over GST control)","1.84 fold enrichment (6-mer frequency, TF over GST control)","1.63 fold enrichment (6-mer frequency, TF over GST control)","1.87 fold enrichment (6-mer frequency, TF over GST control)"
CTAAGC,"1.14 fold enrichment (6-mer frequency, TF over GST control)","1.09 fold enrichment (6-mer frequency, TF over GST control)","1.15 fold enrichment (6-mer frequency, TF over GST control)","1.06 fold enrichment (6-mer frequency, TF over GST control)","1.04 fold enrichment (6-mer frequency, TF over GST control)","1.07 fold enrichment (6-mer frequency, TF over GST control)","1.07 fold enrichment (6-mer frequency, TF over GST control)","1.08 fold enrichment (6-mer frequency, TF over GST control)"
AACGAC,"1.14 fold enrichment (6-mer frequency, TF over GST control)","1.15 fold enrichment (6-mer frequency, TF over GST control)","1.19 fold enrichment (6-mer frequency, TF over GST control)","1.16 fold enrichment (6-mer frequency, TF over GST control)","1.07 fold enrichment (6-mer frequency, TF over GST control)","1.18 fold enrichment (6-mer frequency, TF over GST control)","1.11 fold enrichment (6-mer frequency, TF over GST control)","1.19 fold enrichment (6-mer frequency, TF over GST control)"
TATTCG,"1.17 fold enrichment (6-mer frequency, TF over GST control)","1.16 fold enrichment (6-mer frequency, TF over GST control)","1.13 fold enrichment (6-mer frequency, TF over GST control)","1.1 fold enrichment (6-mer frequency, TF over GST control)","1.19 fold enrichment (6-mer frequency, TF over GST control)","1.09 fold enrichment (6-mer frequency, TF over GST control)","1.19 fold enrichment (6-mer frequency, TF over GST control)","1.02 fold enrichment (6-mer frequency, TF over GST control)"
CTACGT,"1.24 fold enrichment (6-mer frequency, TF over GST control)","1.29 fold enrichment (6-mer frequency, TF over GST control)","1.12 fold enrichment (6-mer frequency, TF over GST control)","1.12 fold enrichment (6-mer frequency, TF over GST control)","1.35 fold enrichment (6-mer frequency, TF over GST control)","1.27 fold enrichment (6-mer frequency, TF over GST control)","1.17 fold enrichment (6-mer frequency, TF over GST control)","1.42 fold enrichment (6-mer frequency, TF over GST control)"
CTCACT,"1.45 fold enrichment (6-mer frequency, TF over GST control)","1.52 fold enrichment (6-mer frequency, TF over GST control)","1.6 fold enrichment (6-mer frequency, TF over GST control)","1.44 fold enrichment (6-mer frequency, TF over GST control)","1.56 fold enrichment (6-mer frequency, TF over GST control)","1.54 fold enrichment (6-mer frequency, TF over GST control)","1.5 fold enrichment (6-mer frequency, TF over GST control)","1.6 fold enrichment (6-mer frequency, TF over GST control)"
TAAAGA,"1.23 fold enrichment (6-mer frequency, TF over GST control)","1.12 fold enrichment (6-mer frequency, TF over GST control)","1.08 fold enrichment (6-mer frequency, TF over GST control)","1.04 fold enrichment (6-mer frequency, TF over GST control)","1.08 fold enrichment (6-mer frequency, TF over GST control)","1.05 fold enrichment (6-mer frequency, TF over GST control)","1.08 fold enrichment (6-mer frequency, TF over GST control)","1.06 fold enrichment (6-mer frequency, TF over GST control)"
TCAAAT,"1.01 fold enrichment (6-mer frequency, TF over GST control)","1.13 fold enrichment (6-mer frequency, TF over GST control)","1.09 fold enrichment (6-mer frequency, TF over GST control)","1.11 fold enrichment (6-mer frequency, TF over GST control)","1.14 fold enrichment (6-mer frequency, TF over GST control)","1.07 fold enrichment (6-mer frequency, TF over GST control)","1.07 fold enrichment (6-mer frequency, TF over GST control)","1.07 fold enrichment (6-mer frequency, TF over GST control)"
TAAACA,"1.31 fold enrichment (6-mer frequency, TF over GST control)","1.25 fold enrichment (6-mer frequency, TF over GST control)","1.27 fold enrichment (6-mer frequency, TF over GST control)","1.27 fold enrichment (6-mer frequency, TF over GST control)","1.24 fold enrichment (6-mer frequency, TF over GST control)","1.22 fold enrichment (6-mer frequency, TF over GST control)","1.25 fold enrichment (6-mer frequency, TF over GST control)","1.25 fold enrichment (6-mer frequency, TF over GST control)"
CATGAT,"1 fold enrichment (6-mer frequency, TF over GST control)","1.13 fold enrichment (6-mer frequency, TF over GST control)","1.07 fold enrichment (6-mer frequency, TF over GST control)","1.01 fold enrichment (6-mer frequency, TF over GST control)","1.02 fold enrichment (6-mer frequency, TF over GST control)","1.1 fold enrichment (6-mer frequency, TF over GST control)","1.09 fold enrichment (6-mer frequency, TF over GST control)","1.09 fold enrichment (6-mer frequency, TF over GST control)"
CGTAAC,"1.09 fold enrichment (6-mer frequency, TF over GST control)","1.08 fold enrichment (6-mer frequency, TF over GST control)","1.15 fold enrichment (6-mer frequency, TF over GST control)","1.17 fold enrichment (6-mer frequency, TF over GST control)","1.07 fold enrichment (6-mer frequency, TF over GST control)","1.12 fold enrichment (6-mer frequency, TF over GST control)","1.16 fold enrichment (6-mer frequency, TF over GST control)","1.06 fold enrichment (6-mer frequency, TF over GST control)"
AATTCT,"1.33 fold enrichment (6-mer frequency, TF over GST control)","1.29 fold enrichment (6-mer frequency, TF over GST control)","1.29 fold enrichment (6-mer frequency, TF over GST control)","1.23 fold enrichment (6-mer frequency, TF over GST control)","1.26 fold enrichment (6-mer frequency, TF over GST control)","1.22 fold enrichment (6-mer frequency, TF over GST control)","1.25 fold enrichment (6-mer frequency, TF over GST control)","1.25 fold enrichment (6-mer frequency, TF over GST control)"
TGCACG,"1.11 fold enrichment (6-mer frequency, TF over GST control)","1.1 fold enrichment (6-mer frequency, TF over GST control)","1.15 fold enrichment (6-mer frequency, TF over GST control)","1.11 fold enrichment (6-mer frequency, TF over GST control)","1.19 fold enrichment (6-mer frequency, TF over GST control)","1.02 fold enrichment (6-mer frequency, TF over GST control)","1.13 fold enrichment (6-mer frequency, TF over GST control)","1.06 fold enrichment (6-mer frequency, TF over GST control)"
ACGAAC,"1.05 fold enrichment (6-mer frequency, TF over GST control)","1.07 fold enrichment (6-mer frequency, TF over GST control)","1.22 fold enrichment (6-mer frequency, TF over GST control)","1.13 fold enrichment (6-mer frequency, TF over GST control)","1.21 fold enrichment (6-mer frequency, TF over GST control)","1.09 fold enrichment (6-mer frequency, TF over GST control)","1.04 fold enrichment (6-mer frequency, TF over GST control)","1.1 fold enrichment (6-mer frequency, TF over GST control)"
CCACAT,"1.28 fold enrichment (6-mer frequency, TF over GST control)","1.15 fold enrichment (6-mer frequency, TF over GST control)","1.2 fold enrichment (6-mer frequency, TF over GST control)","1.22 fold enrichment (6-mer frequency, TF over GST control)","1.05 fold enrichment (6-mer frequency, TF over GST control)","1.15 fold enrichment (6-mer frequency, TF over GST control)","1.17 fold enrichment (6-mer frequency, TF over GST control)","1.2 fold enrichment (6-mer frequency, TF over GST control)"
